# Values joined by “and” are separate entries in the source; they are usually repeats but may differ in a detail not shown here. Identical values can stand only once. About 420 (32%) of roughly 1,300 compounds were called active. Roughly 32% stayed inconclusive and do not appear here. The list shows a part of the results. Unmarked numbers belong to inactive results. Calls come from the whole dose curve; as a rule, active = well fitted inhibition curve with a large enough effect; inconclusive = small, poorly fitted or top-dose-only effect; inactive = no such curve, though single readings can be large or run the other way.
# Target: C-terminal-binding protein 1 (Homo sapiens) (UniProt Q13363)
# Assay: qHTS for Inhibitors of the Phosphatase Activity of Eya2: Carboxyl-terminal binding protein (CtBP) Counterscreen for Cherry-picked Compounds; note: nearly all actives have a fitted effect of over 65% in size
# Conditions: purified protein-protein binding, AlphaScreen, 3 h; series mostly up to 46.1 µM; activity change, negative = inhibition: at the top concentration
# Outline: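 Cherry-picked compounds (final 2.5 nM–46 uM) were incubated 2 h at RT with 25 nM CtBP-6xHIS and 25 nM GST-E1A. Alpha beads (20 ug/mL) were then added for 1 h, light-protected; DMSO and E1A peptide inhibitor wells set the normalization.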
# % is set by controls: 0 for no effect and ±100 for the full control effect; potency is the fitted concentration of half-maximal effect.
SMILES,Potency,"activity change, negative = inhibition [%]"
CSc1ccc(/C=N/N2CCN(Cc3ccc(C)cc3C)CC2)cc1,,-36
O=C(COc1ccccc1)Nc1nnc(-c2ccco2)o1,16.9 µM (active),
COC1=C(Nc2ccc(OC)cc2)C(=O)c2ccccc2C1=O,6.75 µM (active),
COC(=O)c1c(-c2ccc3ccccc3c2)csc1NC(=O)Cc1ccc(OC)c(OC)c1,,-22.9
Cc1c(CCC(=O)O)c(=O)oc2c(C)c(OCc3cc4c(cc3Cl)OCO4)ccc12,13.5 µM (active),
CCOc1cc(C=NNC(=O)c2cccc(S(=O)(=O)N3CCCC3)c2)ccc1O,7.57 µM (active),
Cc1nn2c(c1-c1ccccc1)NC1=C(C(=O)CCC1)C2c1ccccc1 (centres undefined),,3.34
COc1ccc(Nc2nc(-c3c(C)nc4ncccn34)cs2)cc1,2.69 µM (active),
CCCC(=O)NC(c1ccc(OC)c(OC)c1)c1cc(Cl)c2cccnc2c1O (centres undefined),1.69 µM (active),
O=C(Cn1ccc(=O)[nH]c1=O)Nc1nccs1,,2.11
N#Cc1ccc(CSc2nnc(-c3c[nH]c4ccccc34)n2-c2ccccc2)cc1,,-10.5
Oc1ccccc1-n1c(-c2ccccc2)ccc1-c1ccccc1,,-11
O=C(NCc1ccccc1)c1ccc2nc(-c3ccco3)c(-c3ccco3)nc2c1,16.9 µM (active),
O=C(CCS(=O)(=O)c1ccc(Br)cc1)N1CCCCCC1,,6.61
O=S(=O)(NCCSCc1ccc(Cl)c(Cl)c1)c1ccc2c(c1)OCCO2,,-3.24
O=C(O)C1=C[C@@H](c2csc3ccccc23)C[C@@H](OCc2ccc(CO)cc2)O1,,1.42
O=C(C[n+]1ccccc1)c1ccc(O)c(O)c1,,-8.91
Cc1ccc(S(=O)(=O)Nc2c(C)n(C)n(-c3ccccc3)c2=O)cc1C(=O)OC(C)C(=O)N(C)c1ccccc1 (centres undefined),,-10.9
COc1cnc(-c2ccccn2)nc1Oc1ccc(C(C)(C)C)cc1,3.38 µM (active),
COc1ccc(N2CCN(C(c3ccco3)c3sc4nc(C)nn4c3O)CC2)cc1 (centres undefined),,-20.4
CCN(CC)c1ccc(/C=C2\C=Cc3ccccc32)cc1,7.57 µM (active),
CN(C)CCNc1ccc2nnn3c4ccc(O)cc4c(=O)c1c23,1.2 µM (active),
COc1cc(N(C)C)ccc1/C=C1\C=Cc2ccccc21,8.49 µM (active),
S=c1[nH]nc(-c2ccccn2)n1/N=C/c1ccc(Br)s1,12 µM (active),
CSCCC(=O)Nc1nc(-c2ccccn2)cs1,12 µM (active),

SMILES,Potency,"activity change, negative = inhibition [%]"
O=C(CNC(=O)c1cccs1)OCC(=O)c1ccc(Cl)cc1,,9.32
COc1ccc(CN(CCN(C)C)c2ccccn2)cc1,,5.67
CCOC(=O)C1CCCN(C2=C(NS(=O)(=O)c3ccc(Br)cc3)C(=O)c3ccccc3C2=O)C1 (centres undefined),12 µM (active),
Oc1c(Br)cc(Br)cc1CNc1cccc2cccnc12,5.36 µM (active),
CCOC(=O)C(C)N1C(=O)S/C(=C\c2ccc(-c3ccccc3C(=O)O)o2)C1=O (centres undefined),15.1 µM (active),
Clc1ccc(-n2nnnc2-c2cnc3ccccc3c2-c2ccccc2)cc1,,-9.82
COCC(C)n1c(-c2ccc3c(c2)NC(=O)CO3)csc1=Nc1ccc(OC(F)F)cc1 (centres undefined),,-25.4
COc1cc(CNCc2ccccn2)ccc1OCC(=O)NC1CCCCC1,,-40.3
O=C(O)CCCCCNS(=O)(=O)c1cccc2c1C(=O)c1ccccc1C2=O,5.36 µM (active),
Cc1ccc(NC(=O)c2[nH]cnc2C(=O)NN)cc1,15.1 µM (active),
COc1ccc(/C=C(/C#N)C(=O)Nc2ccc(O)cc2)cc1C(=O)O,6.75 µM (active),
O=C(Nc1nc(-c2ccc(S(=O)(=O)N3CCOCC3)cc2)cs1)c1ccccc1,6.75 µM (active) and 7.57 µM (active),
O=C(NCCCO)c1ccc2nc(-c3ccco3)c(-c3ccco3)nc2c1,5.36 µM (active),
O=S(=O)(Nc1nnc(-c2ccccc2)s1)c1ccc(Cl)cc1,16.9 µM (active),
Cc1nc2c(C(=O)Nc3ccc(N4CCCC(O)C4)cc3)snc2c(=O)[nH]1 (centres undefined),,-14.4
O=C(COC(=O)c1n[nH]c(=O)c2ccccc12)Nc1cccc(S(=O)(=O)N2CCOCC2)c1,,-14
COc1cc(C)c(/C=C/C(C)=C/C=C/C(C)=C/C(=O)O)c(C)c1C,,-7.68
c1ccc(CSc2ccc3nnc(-c4ccccn4)n3n2)cc1,13.5 µM (active),
O=C(Cc1cccs1)Nc1ccc2c(c1)C(=O)OC2,,3.68
CCC(C)N(C(=O)CSc1nc(-c2cccs2)nc2ccccc12)C1CCS(=O)(=O)C1 (centres undefined),,-28.4
Cc1ccc(C(O)c2ncc(-c3ccc4ccccc4c3)[nH]2)cc1F (centres undefined),,-28.8
O=C(CC1(O)C(=O)Nc2ccccc21)c1ccccc1 (centres undefined),,12.8
Cc1ccccc1N=C1NC(=O)/C(=C/c2cccn2C)S1,,-28
CC(=O)Nc1ccc2nc(C3CC3)n(Cc3ccc(Cl)cc3)c(=O)c2c1,,-17.5

# Source: PubChem BioAssay AID720541 (National Center for Advancing Translational Sciences (NCATS), 2013)
